Results filed as inconclusive are left out. Where a call stands in place of a potency, no number is given. Calls of active or inactive are those of the source. Calls follow the shape of the dose curve; as a rule, active = well fitted inhibition curve with a large enough effect; inconclusive = small, poorly fitted or top-dose-only effect; inactive = flat fitted curve, though single readings scatter.
Tests used:
Experiment in all cases: qHTS profiling for inhibitors of Plasmodium falciparum proliferation (AID 504749); also: nearly all actives have a fitted effect of over 60% in size
Details in all cases: P. falciparum in erythrocytes, SYBR Green DNA, 72 h; series mostly up to 28.7 µM
CP260 = system: CP260
How it was run: (§1)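 P. falciparum-infected erythrocytes (0.3% parasitemia, 2.5% hematocrit) incubated with compound 72 h at 37 C, 5% CO2. Parasite DNA detected by SYBR Green after lysis, overnight at room temperature; normalised to 0.29 uM artemisinin and DMSO.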

CP262 = system: CP262
How it was run: as §1

CP265 = system: CP265
How it was run: as §1

CP266 = system: CP266
How it was run: as §1

CP268 = system: CP268
How it was run: as §1

CP269 = system: CP269
How it was run: as §1

CP286 = system: CP286
How it was run: as §1

CP291 = system: CP291
How it was run: as §1

CP297 = system: CP297
How it was run: as §1

CP305 = system: CP305
How it was run: as §1

CP315 = system: CP315
How it was run: as §1

CP325 = system: CP325
How it was run: as §1

CP329 = system: CP329
How it was run: as §1

CP335 = system: CP335
How it was run: as §1

DFO2036 = system: DFO2036
How it was run: as §1

DIV14 = system: DIV14
How it was run: as §1

DIV17 = system: DIV17
How it was run: as §1

DIV30 = system: DIV30
How it was run: as §1

Dd2 = system: Dd2
How it was run: as §1

ECU = system: ECU
How it was run: as §1
Potency is read from the fitted curve at half-maximal effect.

Compound	Potency (CP260)	Potency (CP262)	Potency (CP265)	Potency (CP266)	Potency (CP268)	Potency (CP269)	Potency (CP286)	Potency (CP291)	Potency (CP297)	Potency (CP305)	Potency (CP315)	Potency (CP325)	Potency (CP329)	Potency (CP335)	Potency (DFO2036)	Potency (DIV14)	Potency (DIV17)	Potency (DIV30)	Potency (Dd2)	Potency (ECU)
CC1(C)CO[C@@H](CC(=O)O)CN1	inactive	inactive	inactive	inactive	inactive	inactive	inactive	inactive	inactive	inactive	inactive	inactive	inactive	inactive	inactive	inactive	inactive	inactive	inactive	inactive
O=C1NS(=O)(=O)c2ccccc21	inactive	inactive	inactive	inactive	inactive	inactive	inactive	inactive	inactive	inactive	inactive	inactive	inactive	inactive	inactive	inactive	inactive	inactive	inactive	inactive
O=C(O)c1ccccc1-c1ccc(C(F)(F)F)cc1	inactive	inactive	inactive	inactive	inactive	inactive	inactive	inactive	inactive	inactive	inactive	inactive	inactive	inactive	inactive	inactive	inactive	inactive	inactive	inactive
C=Cc1c(C)c2cc3[nH]c(cc4nc(cc5nc(cc1[nH]2)C(C)=C5CCC(=O)O)C(CCC(=O)O)=C4C)c(C)c3C=C	inactive	inactive	inactive	inactive	inactive	inactive	inactive	inactive	inactive	inactive	inactive	inactive	inactive	inactive	inactive	inactive	inactive	inactive	inactive	inactive
Nc1ccc(S(=O)(=O)NC(=O)c2ccccc2)cc1	inactive	inactive	inactive	inactive	inactive	inactive	inactive	inactive	inactive	inactive	inactive	inactive	inactive	inactive	inactive	inactive	inactive	inactive	inactive	inactive
C[C@](N)(Cc1ccc(O)cc1)C(=O)O	inactive	inactive	inactive	inactive	inactive	inactive	inactive	inactive	inactive	inactive	inactive	inactive	inactive	inactive	inactive	inactive	inactive	inactive	inactive	inactive
O=c1cc(CO)occ1O	inactive	inactive	inactive	inactive	inactive	inactive	inactive	inactive	inactive	inactive	inactive	inactive	inactive	inactive	inactive	inactive	inactive	inactive	inactive	inactive
C[C@]12C[C@H](O)[C@H]3[C@@H](CCC4=CC(=O)CC[C@@]43C)[C@@H]1CC[C@@H]2C(=O)CO	inactive	inactive	–	inactive	inactive	inactive	inactive	inactive	inactive	inactive	inactive	inactive	inactive	inactive	–	inactive	inactive	inactive	–	–
CSc1ccc2c(c1)C(N1CCN(C)CC1)Cc1ccccc1S2 (stereo not given)	10 µM (active)	inactive	inactive	inactive	–	–	–	–	–	–	inactive	–	–	–	–	10.7 µM (active)	15.1 µM (active)	–	–	–
O=C(O)c1ccccn1	inactive	inactive	inactive	inactive	inactive	inactive	inactive	inactive	inactive	inactive	inactive	inactive	inactive	–	inactive	–	inactive	inactive	inactive	inactive
Cc1ccc(C(C)C)cc2c(C)ccc1-2	inactive	inactive	inactive	inactive	inactive	inactive	inactive	inactive	inactive	inactive	inactive	inactive	inactive	inactive	inactive	–	inactive	–	inactive	inactive
CCCCN(CCCC)CC(O)c1cc(Cl)cc2c1-c1ccc(Cl)cc1/C2=C/c1ccc(Cl)cc1 (stereo not given)	0.0316 µM (active)	0.0338 µM (active)	0.112 µM (active)	0.135 µM (active)	0.135 µM (active)	0.0379 µM (active)	0.0316 µM (active)	0.0379 µM (active)	0.0338 µM (active)	0.107 µM (active)	0.0536 µM (active)	0.0426 µM (active)	0.0478 µM (active)	0.0239 µM (active)	0.0126 µM (active)	–	0.0135 µM (active)	0.0067 µM (active)	0.0089 µM (active)	0.0056 µM (active)
CCOc1nc2cccc(C(=O)O)c2n1Cc1ccc(-c2ccccc2-c2nn[nH]n2)cc1	inactive	inactive	inactive	inactive	–	–	inactive	–	inactive	inactive	inactive	inactive	inactive	inactive	inactive	–	–	–	inactive	–
CC(O)CN(CCN(CC(C)O)CC(C)O)CC(C)O (stereo not given)	inactive	inactive	inactive	–	inactive	inactive	inactive	inactive	inactive	inactive	inactive	inactive	inactive	inactive	inactive	inactive	inactive	inactive	inactive	inactive
